Only some compounds are listed: those with a hit (about 3.5% of all), similar ones and a draw of the others.
BoNT-F LC inh = BoNT/F light chain protease inhibitors, primary screen, biochemical, flow cytometry, MLPCN library. Botulinum neurotoxin type F light chain protease (Clostridium botulinum). Multiplex microsphere protease cleavage assay. inhibition, % at 10 µM. 360,000 tested, 0.22% active. AID 588497, 2011; in the data active = inhibition above about 35%, passing the limit was not always enough; inconclusive = no clear call, values can overlap the other calls; also: plate controls were buffer without enzyme for full effect and enzyme alone for no effect
BoNT-A LC inh2 = BoNT/A light chain protease inhibitors, primary screen, biochemical, flow cytometry, MLPCN library. Botulinum neurotoxin type A light chain protease (Clostridium botulinum A str. ATCC 3502). multiplex microsphere protease substrate cleavage. inhibition, % at 10 µM. 360,000 tested, 0.17% active; also: plate controls were buffer without enzyme for full effect and enzyme alone for no effect
Anthrax LF prot = Bacillus anthracis LF protease inhibitors, primary screen, biochemical, multiplex microsphere, MLPCN library. 360,000 tested, 0.12% active. Lethal factor (Bacillus anthracis), P15917. inhibition, % at 10 µM. multiplex microsphere protease cleavage assay. AID 588501, 2011; also: plate controls were buffer without enzyme for full effect and enzyme alone for no effect
Target sequence (P15917 whole entry, looked up): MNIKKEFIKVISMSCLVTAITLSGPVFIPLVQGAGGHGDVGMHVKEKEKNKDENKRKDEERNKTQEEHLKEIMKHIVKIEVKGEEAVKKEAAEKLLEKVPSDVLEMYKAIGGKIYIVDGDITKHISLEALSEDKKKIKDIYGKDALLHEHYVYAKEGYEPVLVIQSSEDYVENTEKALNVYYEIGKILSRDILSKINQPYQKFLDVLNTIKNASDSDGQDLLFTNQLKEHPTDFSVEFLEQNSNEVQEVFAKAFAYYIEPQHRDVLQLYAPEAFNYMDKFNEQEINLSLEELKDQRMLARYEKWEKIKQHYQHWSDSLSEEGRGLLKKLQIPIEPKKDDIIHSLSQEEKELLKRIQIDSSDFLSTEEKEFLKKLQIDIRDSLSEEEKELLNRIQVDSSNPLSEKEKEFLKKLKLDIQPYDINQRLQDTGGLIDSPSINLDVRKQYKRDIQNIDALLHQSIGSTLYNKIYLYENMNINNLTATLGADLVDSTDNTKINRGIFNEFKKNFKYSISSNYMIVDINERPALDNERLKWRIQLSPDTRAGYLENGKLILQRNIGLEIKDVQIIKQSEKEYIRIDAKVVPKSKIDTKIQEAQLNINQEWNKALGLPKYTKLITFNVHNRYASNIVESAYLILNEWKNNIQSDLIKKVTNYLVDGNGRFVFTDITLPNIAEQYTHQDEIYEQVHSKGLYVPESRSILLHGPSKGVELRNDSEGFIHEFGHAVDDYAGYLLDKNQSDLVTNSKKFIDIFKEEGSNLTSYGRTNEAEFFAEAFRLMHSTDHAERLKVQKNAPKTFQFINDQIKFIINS
Autofluor counter = flagged as autofluorescent in microsphere protease counterscreen. fluorescence intensity (test concentration not listed). 360,000 tested, 3.1% active. compound autofluorescence counterscreen, microsphere flow cytometry; active compounds read high. AID 624483; in the data active = fluorescence intensity above about 16000; inconclusive = no clear call, values can overlap the other calls
An asterisk follows results filed as active; ? = inconclusive. Rule as the data show it, unless noted: active = inhibition above about 30%; inconclusive = no clear call, values can overlap the other calls; inactive = below that.

SMILES	BoNT-F LC inh	BoNT-A LC inh2	Anthrax LF prot	Autofluor counter
Cn1c(SCCCC(=O)c2ccccc2)nnc1-c1ccncc1	2	?	2	19499*
CCN(Cc1ccccc1)S(=O)(=O)c1nc2nc(C)c(C)c(C)n2n1	-4	-2	0	17154*
COc1ccc(C(=O)Nc2ccc(-c3cn4ccsc4n3)cc2)cc1S(=O)(=O)N1CCOCC1	4	?	-10	20320*
CC(C)(C)OC(=O)NCCCCCc1nnc(SCc2c(F)cccc2Cl)o1	59*	-1	?	3968
COc1ccc(CC(=O)N2CCN(C(=O)Cc3ccc(OC)cc3)CC2)cc1	?	-5	-5	5477
COc1cccc(NC(=O)CSc2nc3ccccc3c(=O)n2CCCC(=O)N2CCCC2)c1	1	?	-3	23337*
NC(=O)C1CCN(c2ccc(S(=O)(=O)N3CCCCC3)cn2)CC1	-3	0	1	3452
Cc1nc2c(C(=O)NCc3ccco3)cnn2c(C)c1Cc1ccc(F)cc1Cl	3	?	-15	21933*
COc1ccc2c(c1)C(CC(=O)NN)CCC2 (stereo not drawn)	3	0	9	3811
CC(C)CC(=O)N1CCC(O)(CS(=O)(=O)Cc2ccccc2Cl)CC1	-7	?	-2	21027*
CCCCn1c(SCC(=O)NC(=O)Cc2ccccc2)nc2ccccc2c1=O	3	-1	-6	2885
CON=C1CCN(c2ncc(C(F)(F)F)cc2Cl)CC1	1	?	1	19907*
Cc1cc2c(n1-c1ccc(C(N)=O)cc1)CC(C)(C)CC2=O	-3	?	-2	22230*
CC(=O)c1c(N2CCN(c3ccccc3)CC2)nc(=S)n(-c2ccccc2)c1C	-50	8	-11	3863
COc1cccc(NC(=O)c2csc3c2CCCC3)c1	-4	0	2	2482
CCCCc1cc(=O)oc2cc(C)cc(OCC(=O)N3CCC(C(=O)O)(c4ccccc4)CC3)c12	-6	0	-7	4268
CCCCSc1nnc(CCCCCNC(=O)OC(C)(C)C)o1	-2	-1	-4	16992*
COc1ccc(CN2CC(C(=O)NCCc3ccccc3)CC2=O)cc1 (stereo not drawn)	10	7	-4	17837*
NC1=NC2(CCCCC2)N=C(Nc2ccc(F)cc2F)N1	-1	-4	0	24883*
COc1ccc(-c2cc3nc(C)cc(N4CCN(C(=O)c5ccco5)CC4)n3n2)cc1	1	0	-6	3760
O=C(C1CCN(S(=O)(=O)c2ccccc2)CC1)N1CCCCC1	1	-1	1	5171
O=C(CSc1ccccn1)N1CCN(c2ccc(Cl)cc2)CC1	3	?	-1	21847*
CCCCCCN=CC1=C(O)CC(C)(C)CC1=O	-17	-1	-6	3660
N#Cc1cc2c(nc1SCC(=O)Nc1ccc(Cl)cc1)C1CCN2CC1	2	0	-5	10124
COc1cc(C2c3[nH]c4ccccc4c3C[C@H]3C(=O)N(C4CC4)CC(=O)N23)ccc1OC(C)C (stereo partly drawn)	-4	-1	-5	3719
SMILES	BoNT-F LC inh	BoNT-A LC inh2	Anthrax LF prot	Autofluor counter
CC(=O)Nc1ccc(NC(=O)CC(C)n2ccnc2)cc1 (stereo not drawn)	3	1	-1	3369
CCOC(=O)C1=C(O)CSC1=Nc1ccc(Cl)cc1	-1	-1	-1	16689*
Cc1cccc(NC(=S)NNC(=O)c2csc3c2CCCC3)c1	-6	-4	-2	16967*
Cc1cc(C=C2C(=O)c3ccccc3C2=O)c(C)n1-c1ccc(Cl)cc1	1	2	5	20919*
CCCn1c(=O)c2ccccc2n2c(SCc3c(C(=O)OCC)oc4ccccc34)nnc12	-1	1	0	10290
O=c1oc(-c2cccs2)nc2c1cnn2-c1ccccc1	-5	?	1	16820*
Cc1c(/C=N/n2cnnc2)c2ccccc2n1CCOc1ccc(Cl)cc1	-2	0	-5	16355*
CCCn1c(SCC(=O)Nc2nnc(C(C)C)s2)nc2c1c(=O)n(C)c(=O)n2C	4	-2	3	11392
CCC(=O)NC(Nc1nc(C)cs1)(C(=O)OC)C(F)(F)F (stereo not drawn)	2	0	-1	2038
CCOC(=O)C1CCN(CC(=O)Nc2cc(S(=O)(=O)N3CCOCC3)ccc2C)CC1	5	0	-1	3359
Cc1cc(C)c(NC(=O)c2ccc[n+](Cc3ccc([N+](=O)[O-])cc3)c2)c(C)c1	1	2	2	3715
Cc1ccc(-c2noc(CCCC(=O)NCC3CCCO3)n2)cc1 (stereo not drawn)	8	2	2	4915
Cc1c(C(=O)Nc2ccncc2)oc2ccccc12	-4	0	-7	5119
CCCOc1ccc(-c2nnn(CC(=O)OCC)n2)cc1	-1	-1	-6	22991*
O=C(OC1CCN(c2ncc(C(F)(F)F)cc2Cl)CC1)c1ccc(Cl)cc1	-3	0	-2	24209*
N/C(=N\OC(=O)c1ccc(Cl)c(Cl)c1)c1ccccn1	2	0	-2	9865
Cc1cc(=O)[nH]c(SCc2nc3ncccn3c2Br)n1	-4	-2	-1	24282*
S=C(NCc1cccs1)Nc1cccc(Cl)c1	-14	-11	-6	18567*
Cc1cc(-c2nc3cc(F)ccc3s2)ccc1N	-2	0	-7	3274
Cc1ccc(C)c(NC(=O)CSc2nnc(-c3ccncc3)n2N)c1	-5	-5	0	21109*
Cc1cc(C(=O)NCCc2ccc(S(N)(=O)=O)cc2)c(C)o1	-8	-4	12	3276
C=CCOc1ccc(C2C(C(=O)c3cccs3)=C(O)C(=O)N2c2nnc(C)s2)cc1 (stereo not drawn)	170*	-1	1	7000
CCCCn1c(N)c(N(CC)C(=O)c2cc(CC)c(C)s2)c(=O)[nH]c1=O	5	3	1	4180
O=C(CN(CCN1CCOCC1)C(=O)Cn1nnc(-c2ccc(F)cc2)n1)NC1CCCCC1	4	0	-2	9649
Cc1cc(C(F)(F)F)nc(SCC(=O)c2cccc([N+](=O)[O-])c2)n1	-8	-5	1	17551*
SMILES	BoNT-F LC inh	BoNT-A LC inh2	Anthrax LF prot	Autofluor counter
Cc1cc(NCCC(C)C)n2nc(C)c(-c3ccccc3)c2n1	-6	-2	-3	24144*
Cc1ccc2c(C)c(C(=O)N3CCCCC3CO)oc2c1C (stereo not drawn)	0	-1	-4	5992
CC(=O)N1CCN(c2cc(N3CCc4ccccc4C3)c(F)cc2[N+](=O)[O-])CC1	-8	-5	-4	17226*
COc1ccc(N2CCN(C(=O)CC3NC4CCCCC4NC3=O)CC2)cc1 (stereo not drawn)	2	2	-1	22113*
COc1ccccc1/C=C1\SC(=S)N(Nc2nc(C)cc(C)n2)C1=O	-6	-4	0	24819*
Nc1nnc(CCN2C(=O)CSC2=O)s1	-4	-2	0	24168*
CCOc1ccc(OCCn2nnc3ccccc3c2=O)cc1	0	0	-10	4342
COc1ccc(C(=O)Nc2n[nH]c(-c3ccncc3)n2)cc1	-4	-6	-4	18001*
CCOC(=O)CC1=C(C(=O)OCC)C2(C(=O)Nc3ccccc32)C(C#N)=C(N)O1 (stereo not drawn)	1	-1	-1	4337
CC1(C)CC(=O)C(C=NCCN2CCN(C(=O)Cc3ccccc3)CC2)=C(O)C1	-17	-2	-4	12206
COc1cccc(NC(=S)NC2CC(C)(C)NC(C)(C)C2)c1	0	0	0	1947

Screening results (PubChem BioAssay)
